Tests used:
[1] = biological target: T1, Inhibitor of nuclear factor kappa-B kinase subunit epsilon (Homo sapiens) (UniProt Q14164); details: at 1 µM;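 also: reported values are averaged percent inhibition figures against human IKKε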
T1 sequence (whole entry): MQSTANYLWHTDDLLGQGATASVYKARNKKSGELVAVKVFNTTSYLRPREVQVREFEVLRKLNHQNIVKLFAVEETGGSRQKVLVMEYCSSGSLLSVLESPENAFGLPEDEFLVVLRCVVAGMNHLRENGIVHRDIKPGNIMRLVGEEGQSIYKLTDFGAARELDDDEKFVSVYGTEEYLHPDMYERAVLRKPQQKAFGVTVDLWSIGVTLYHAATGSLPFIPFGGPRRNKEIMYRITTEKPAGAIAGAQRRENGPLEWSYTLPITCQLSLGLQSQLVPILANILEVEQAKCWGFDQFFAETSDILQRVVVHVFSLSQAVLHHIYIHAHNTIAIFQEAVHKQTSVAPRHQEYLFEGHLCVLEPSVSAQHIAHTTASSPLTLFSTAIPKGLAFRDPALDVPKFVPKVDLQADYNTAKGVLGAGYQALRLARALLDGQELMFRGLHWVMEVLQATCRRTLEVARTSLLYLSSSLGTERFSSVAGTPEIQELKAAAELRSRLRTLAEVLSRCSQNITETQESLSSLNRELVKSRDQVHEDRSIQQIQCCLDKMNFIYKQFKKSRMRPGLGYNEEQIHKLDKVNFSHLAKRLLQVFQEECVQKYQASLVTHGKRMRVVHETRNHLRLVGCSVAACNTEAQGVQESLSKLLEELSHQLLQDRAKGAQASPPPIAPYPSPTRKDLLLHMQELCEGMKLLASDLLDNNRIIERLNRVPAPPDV

[2] = biological target: T2, Serine/threonine-protein kinase Nek1 (Homo sapiens) (UniProt Q96PY6); details: at 0.1 µM
T2 sequence (whole entry): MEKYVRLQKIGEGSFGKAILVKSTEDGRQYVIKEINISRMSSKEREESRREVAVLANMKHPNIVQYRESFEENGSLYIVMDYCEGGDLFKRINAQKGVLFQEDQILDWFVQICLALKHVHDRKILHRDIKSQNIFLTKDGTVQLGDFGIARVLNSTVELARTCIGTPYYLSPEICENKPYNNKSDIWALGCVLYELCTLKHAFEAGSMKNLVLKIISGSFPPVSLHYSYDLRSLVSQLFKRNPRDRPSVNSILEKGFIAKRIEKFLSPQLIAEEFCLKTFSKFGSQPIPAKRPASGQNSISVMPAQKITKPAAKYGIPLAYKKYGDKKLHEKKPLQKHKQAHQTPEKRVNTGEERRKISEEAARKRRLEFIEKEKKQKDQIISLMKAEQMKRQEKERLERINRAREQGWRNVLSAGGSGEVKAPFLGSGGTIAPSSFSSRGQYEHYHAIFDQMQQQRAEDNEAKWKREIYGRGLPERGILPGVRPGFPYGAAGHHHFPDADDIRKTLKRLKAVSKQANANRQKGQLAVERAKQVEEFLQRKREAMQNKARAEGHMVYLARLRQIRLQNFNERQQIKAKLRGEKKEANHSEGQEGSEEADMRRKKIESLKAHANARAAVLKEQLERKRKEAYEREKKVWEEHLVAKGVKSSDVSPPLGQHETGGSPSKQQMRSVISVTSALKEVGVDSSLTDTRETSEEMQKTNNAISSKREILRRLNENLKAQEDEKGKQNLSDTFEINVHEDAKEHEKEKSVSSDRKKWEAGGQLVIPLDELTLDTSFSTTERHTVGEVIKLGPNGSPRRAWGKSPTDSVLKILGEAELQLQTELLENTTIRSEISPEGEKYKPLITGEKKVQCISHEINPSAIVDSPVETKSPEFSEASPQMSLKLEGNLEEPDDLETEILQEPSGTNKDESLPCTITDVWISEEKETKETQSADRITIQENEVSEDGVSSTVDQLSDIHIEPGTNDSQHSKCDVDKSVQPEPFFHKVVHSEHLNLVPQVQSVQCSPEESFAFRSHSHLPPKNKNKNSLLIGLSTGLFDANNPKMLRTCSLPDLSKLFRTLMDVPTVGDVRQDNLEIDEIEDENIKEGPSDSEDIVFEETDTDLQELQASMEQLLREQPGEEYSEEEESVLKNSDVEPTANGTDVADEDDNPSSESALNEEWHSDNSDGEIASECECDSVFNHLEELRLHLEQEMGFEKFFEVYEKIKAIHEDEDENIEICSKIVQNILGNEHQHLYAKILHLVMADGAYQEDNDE

[3] = biological target: T2, Serine/threonine-protein kinase Nek1 (Homo sapiens); details: at 1 µM
[4] = biological target: T3, Serine/threonine-protein kinase Nek2 (Homo sapiens) (UniProt P51955); details: at 0.1 µM
T3 sequence (whole entry): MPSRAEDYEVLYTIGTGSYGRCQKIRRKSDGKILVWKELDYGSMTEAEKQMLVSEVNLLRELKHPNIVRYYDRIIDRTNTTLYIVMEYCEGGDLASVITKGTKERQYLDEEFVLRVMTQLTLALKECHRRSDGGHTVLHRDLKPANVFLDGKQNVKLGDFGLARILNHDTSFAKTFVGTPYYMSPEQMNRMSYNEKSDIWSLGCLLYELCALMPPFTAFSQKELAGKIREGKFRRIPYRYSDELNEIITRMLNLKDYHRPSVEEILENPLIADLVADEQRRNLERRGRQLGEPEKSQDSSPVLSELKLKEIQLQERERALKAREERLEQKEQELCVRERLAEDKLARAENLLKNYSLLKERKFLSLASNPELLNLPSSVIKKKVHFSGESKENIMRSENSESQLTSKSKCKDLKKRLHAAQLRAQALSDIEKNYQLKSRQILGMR

[5] = biological target: T3, Serine/threonine-protein kinase Nek2 (Homo sapiens); details: at 1 µM
[6] = biological target: Serine/threonine-protein kinase Nek6 (Homo sapiens) (UniProt Q9HC98); details: at 0.1 µM
[7] = biological target: Serine/threonine-protein kinase Nek6 (Homo sapiens) (UniProt Q9HC98); details: at 1 µM
[8] = biological target: Serine/threonine-protein kinase Nek7 (Homo sapiens) (UniProt Q8TDX7); details: at 0.1 µM
[9] = biological target: Serine/threonine-protein kinase Nek7 (Homo sapiens) (UniProt Q8TDX7); details: at 1 µM
[10] = biological target: T4, Serine/threonine-protein kinase Nek9 (Homo sapiens) (UniProt Q8TD19); details: at 0.1 µM
T4 sequence (whole entry): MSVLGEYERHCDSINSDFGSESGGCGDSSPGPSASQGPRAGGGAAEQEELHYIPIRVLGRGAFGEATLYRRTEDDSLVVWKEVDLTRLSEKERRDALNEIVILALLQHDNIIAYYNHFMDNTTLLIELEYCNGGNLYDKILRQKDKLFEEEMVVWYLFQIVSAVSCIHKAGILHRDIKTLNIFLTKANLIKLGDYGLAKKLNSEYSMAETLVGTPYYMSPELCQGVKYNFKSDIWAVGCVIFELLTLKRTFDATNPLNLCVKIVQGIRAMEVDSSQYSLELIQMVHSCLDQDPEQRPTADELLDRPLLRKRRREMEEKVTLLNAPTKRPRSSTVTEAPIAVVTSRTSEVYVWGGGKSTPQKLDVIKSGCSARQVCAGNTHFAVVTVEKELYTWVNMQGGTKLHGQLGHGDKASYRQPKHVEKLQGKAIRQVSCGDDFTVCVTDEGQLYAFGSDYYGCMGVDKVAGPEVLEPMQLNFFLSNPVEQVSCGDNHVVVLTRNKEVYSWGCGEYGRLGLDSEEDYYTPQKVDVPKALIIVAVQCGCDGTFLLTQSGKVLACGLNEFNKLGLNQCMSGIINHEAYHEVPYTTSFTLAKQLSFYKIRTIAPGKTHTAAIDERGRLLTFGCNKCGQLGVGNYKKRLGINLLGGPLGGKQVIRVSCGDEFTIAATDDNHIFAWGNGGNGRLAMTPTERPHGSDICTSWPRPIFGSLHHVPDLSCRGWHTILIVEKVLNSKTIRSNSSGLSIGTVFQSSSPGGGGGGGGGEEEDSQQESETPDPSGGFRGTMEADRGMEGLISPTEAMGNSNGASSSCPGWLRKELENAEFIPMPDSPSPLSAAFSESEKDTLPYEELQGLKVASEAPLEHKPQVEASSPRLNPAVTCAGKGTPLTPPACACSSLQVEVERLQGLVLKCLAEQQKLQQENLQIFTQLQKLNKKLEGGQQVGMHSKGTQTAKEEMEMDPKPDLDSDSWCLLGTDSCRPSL

[11] = biological target: T4, Serine/threonine-protein kinase Nek9 (Homo sapiens); details: at 1 µM
[12] = biological target: Serine/threonine-protein kinase PLK1 (Homo sapiens) (UniProt P53350); details: at 0.1 µM
[13] = biological target: Serine/threonine-protein kinase PLK1 (Homo sapiens) (UniProt P53350); details: at 1 µM
[14] = biological target: T5, Dual specificity protein kinase TTK (Homo sapiens) (UniProt P33981); details: at 0.1 µM
T5 sequence (whole entry): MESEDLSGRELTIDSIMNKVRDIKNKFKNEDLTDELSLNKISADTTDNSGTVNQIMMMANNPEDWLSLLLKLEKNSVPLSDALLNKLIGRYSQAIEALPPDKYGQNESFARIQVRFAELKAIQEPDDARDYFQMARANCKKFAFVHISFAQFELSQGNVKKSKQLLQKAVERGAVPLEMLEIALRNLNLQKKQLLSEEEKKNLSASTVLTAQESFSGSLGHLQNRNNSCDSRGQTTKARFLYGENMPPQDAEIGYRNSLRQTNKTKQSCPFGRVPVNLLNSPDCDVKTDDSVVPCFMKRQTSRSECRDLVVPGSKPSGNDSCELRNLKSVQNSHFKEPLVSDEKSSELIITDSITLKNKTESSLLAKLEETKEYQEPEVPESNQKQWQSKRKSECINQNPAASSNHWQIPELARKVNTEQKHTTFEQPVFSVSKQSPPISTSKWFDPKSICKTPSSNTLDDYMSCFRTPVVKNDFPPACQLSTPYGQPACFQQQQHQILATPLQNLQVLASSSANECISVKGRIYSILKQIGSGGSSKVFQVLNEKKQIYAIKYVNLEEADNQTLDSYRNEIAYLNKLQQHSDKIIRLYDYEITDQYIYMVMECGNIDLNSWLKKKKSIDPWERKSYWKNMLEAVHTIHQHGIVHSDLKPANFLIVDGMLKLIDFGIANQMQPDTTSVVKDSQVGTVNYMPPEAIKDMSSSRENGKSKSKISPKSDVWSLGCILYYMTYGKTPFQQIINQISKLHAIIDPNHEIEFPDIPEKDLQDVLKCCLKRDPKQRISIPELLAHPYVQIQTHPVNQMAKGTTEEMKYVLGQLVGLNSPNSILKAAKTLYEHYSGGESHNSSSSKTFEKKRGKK

[15] = system: T6, Receptor-type tyrosine-protein kinase FLT3 (Homo sapiens), P36888 [D835Y]; details: at 1 µM
T6 sequence (whole entry): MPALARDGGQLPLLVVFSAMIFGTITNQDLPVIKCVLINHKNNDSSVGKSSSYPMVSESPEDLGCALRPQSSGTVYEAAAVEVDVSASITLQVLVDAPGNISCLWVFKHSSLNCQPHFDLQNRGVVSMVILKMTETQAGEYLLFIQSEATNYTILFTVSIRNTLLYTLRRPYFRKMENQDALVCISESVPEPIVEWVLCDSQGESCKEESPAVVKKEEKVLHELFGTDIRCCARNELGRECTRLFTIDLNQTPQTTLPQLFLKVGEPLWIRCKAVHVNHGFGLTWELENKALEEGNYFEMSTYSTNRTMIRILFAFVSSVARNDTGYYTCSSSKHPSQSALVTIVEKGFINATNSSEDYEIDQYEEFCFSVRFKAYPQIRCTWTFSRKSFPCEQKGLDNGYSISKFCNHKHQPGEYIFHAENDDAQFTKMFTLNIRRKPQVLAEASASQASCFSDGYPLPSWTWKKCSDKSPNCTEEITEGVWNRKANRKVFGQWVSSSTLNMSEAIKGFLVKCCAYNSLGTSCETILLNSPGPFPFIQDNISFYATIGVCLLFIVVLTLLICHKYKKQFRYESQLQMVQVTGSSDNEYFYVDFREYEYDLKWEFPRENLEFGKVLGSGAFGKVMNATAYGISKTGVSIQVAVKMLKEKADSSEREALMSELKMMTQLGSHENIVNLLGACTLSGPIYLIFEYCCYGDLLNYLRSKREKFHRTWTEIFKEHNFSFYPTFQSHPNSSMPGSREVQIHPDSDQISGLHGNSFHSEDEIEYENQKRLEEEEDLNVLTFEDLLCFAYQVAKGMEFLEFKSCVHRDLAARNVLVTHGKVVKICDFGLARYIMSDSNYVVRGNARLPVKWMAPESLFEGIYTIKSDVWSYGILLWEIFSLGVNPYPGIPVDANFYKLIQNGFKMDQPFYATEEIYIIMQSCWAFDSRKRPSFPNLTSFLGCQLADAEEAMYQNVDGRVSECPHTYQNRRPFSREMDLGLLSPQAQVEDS

[16] = biological target: Vascular endothelial growth factor receptor 3 (Homo sapiens) (UniProt P35916); details: at 0.1 µM
[17] = biological target: Vascular endothelial growth factor receptor 3 (Homo sapiens) (UniProt P35916); details: at 1 µM
[18] = biological target: Macrophage colony-stimulating factor 1 receptor (Homo sapiens) (UniProt P07333); details: at 0.1 µM
[19] = biological target: Macrophage colony-stimulating factor 1 receptor (Homo sapiens) (UniProt P07333); details: at 1 µM
[20] = biological target: Tyrosine-protein kinase Fyn (Homo sapiens) (UniProt P06241); details: at 0.1 µM
Chain of Tyrosine-protein kinase Fyn (Homo sapiens) (P06241 2-537 limits assumed): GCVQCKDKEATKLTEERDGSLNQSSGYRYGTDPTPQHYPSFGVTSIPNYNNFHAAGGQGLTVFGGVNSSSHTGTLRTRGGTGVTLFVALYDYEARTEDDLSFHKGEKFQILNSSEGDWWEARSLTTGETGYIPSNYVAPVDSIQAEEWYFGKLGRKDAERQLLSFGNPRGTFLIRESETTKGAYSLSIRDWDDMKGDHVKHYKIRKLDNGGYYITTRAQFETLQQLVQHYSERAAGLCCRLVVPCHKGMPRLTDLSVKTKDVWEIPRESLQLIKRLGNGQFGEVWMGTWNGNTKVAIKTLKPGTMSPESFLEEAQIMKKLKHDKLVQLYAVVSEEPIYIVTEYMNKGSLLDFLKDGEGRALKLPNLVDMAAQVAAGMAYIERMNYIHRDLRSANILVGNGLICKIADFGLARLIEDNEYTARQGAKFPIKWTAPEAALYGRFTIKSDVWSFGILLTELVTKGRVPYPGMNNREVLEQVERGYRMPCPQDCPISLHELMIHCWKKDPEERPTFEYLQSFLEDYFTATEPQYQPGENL

Chain of Serine/threonine-protein kinase Nek6 (Homo sapiens) (Q9HC98 whole entry): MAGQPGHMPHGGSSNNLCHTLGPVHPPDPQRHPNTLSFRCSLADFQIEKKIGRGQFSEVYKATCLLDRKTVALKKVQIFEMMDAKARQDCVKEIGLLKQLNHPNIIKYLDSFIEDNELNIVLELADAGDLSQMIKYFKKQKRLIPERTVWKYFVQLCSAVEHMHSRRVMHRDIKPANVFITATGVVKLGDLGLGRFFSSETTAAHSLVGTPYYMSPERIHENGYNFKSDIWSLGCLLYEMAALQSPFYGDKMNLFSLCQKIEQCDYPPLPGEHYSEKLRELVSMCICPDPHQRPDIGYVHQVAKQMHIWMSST
Chain of Macrophage colony-stimulating factor 1 receptor (Homo sapiens) (P07333 whole entry): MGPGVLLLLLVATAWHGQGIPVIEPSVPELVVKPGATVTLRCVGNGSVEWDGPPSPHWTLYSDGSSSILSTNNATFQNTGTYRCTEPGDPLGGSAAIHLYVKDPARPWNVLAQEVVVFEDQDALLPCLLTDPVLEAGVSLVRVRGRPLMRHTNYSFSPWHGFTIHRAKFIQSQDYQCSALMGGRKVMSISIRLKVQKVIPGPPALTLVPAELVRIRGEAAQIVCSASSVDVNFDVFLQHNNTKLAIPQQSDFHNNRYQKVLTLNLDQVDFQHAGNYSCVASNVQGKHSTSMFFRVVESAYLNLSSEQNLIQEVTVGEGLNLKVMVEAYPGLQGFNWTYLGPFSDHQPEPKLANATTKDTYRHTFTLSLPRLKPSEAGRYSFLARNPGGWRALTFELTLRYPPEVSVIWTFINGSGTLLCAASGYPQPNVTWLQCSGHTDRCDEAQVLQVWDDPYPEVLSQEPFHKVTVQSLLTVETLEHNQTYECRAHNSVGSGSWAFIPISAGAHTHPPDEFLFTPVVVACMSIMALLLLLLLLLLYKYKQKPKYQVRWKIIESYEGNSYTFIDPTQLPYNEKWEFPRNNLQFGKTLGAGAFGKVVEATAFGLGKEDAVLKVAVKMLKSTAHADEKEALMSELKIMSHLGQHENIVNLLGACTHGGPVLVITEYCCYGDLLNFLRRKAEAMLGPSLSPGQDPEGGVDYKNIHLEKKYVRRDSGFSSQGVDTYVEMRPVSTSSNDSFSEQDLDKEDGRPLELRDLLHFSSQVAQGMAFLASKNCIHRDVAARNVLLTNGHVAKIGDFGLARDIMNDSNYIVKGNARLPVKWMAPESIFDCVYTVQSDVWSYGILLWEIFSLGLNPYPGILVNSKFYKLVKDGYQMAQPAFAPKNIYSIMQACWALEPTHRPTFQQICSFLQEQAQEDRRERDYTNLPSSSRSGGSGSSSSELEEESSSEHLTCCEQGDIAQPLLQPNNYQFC
Chain of Serine/threonine-protein kinase PLK1 (Homo sapiens) (P53350 whole entry): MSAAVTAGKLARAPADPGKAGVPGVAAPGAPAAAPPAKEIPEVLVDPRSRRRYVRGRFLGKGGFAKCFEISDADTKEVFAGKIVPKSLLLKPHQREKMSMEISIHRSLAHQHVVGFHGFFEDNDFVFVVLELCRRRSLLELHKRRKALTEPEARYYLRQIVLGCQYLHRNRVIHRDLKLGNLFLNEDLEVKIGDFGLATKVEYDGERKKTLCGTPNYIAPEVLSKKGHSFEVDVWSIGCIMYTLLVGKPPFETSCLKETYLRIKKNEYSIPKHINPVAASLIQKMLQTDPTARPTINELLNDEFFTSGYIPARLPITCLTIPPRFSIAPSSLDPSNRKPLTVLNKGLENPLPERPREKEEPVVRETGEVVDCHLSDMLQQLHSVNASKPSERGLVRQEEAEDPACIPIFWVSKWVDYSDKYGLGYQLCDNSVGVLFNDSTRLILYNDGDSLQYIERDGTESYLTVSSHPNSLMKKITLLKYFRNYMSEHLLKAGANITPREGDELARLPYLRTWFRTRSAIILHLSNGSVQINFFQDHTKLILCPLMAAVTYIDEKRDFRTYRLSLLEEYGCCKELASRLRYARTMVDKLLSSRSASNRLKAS
Chain of Serine/threonine-protein kinase Nek7 (Homo sapiens) (Q8TDX7 whole entry, looked up): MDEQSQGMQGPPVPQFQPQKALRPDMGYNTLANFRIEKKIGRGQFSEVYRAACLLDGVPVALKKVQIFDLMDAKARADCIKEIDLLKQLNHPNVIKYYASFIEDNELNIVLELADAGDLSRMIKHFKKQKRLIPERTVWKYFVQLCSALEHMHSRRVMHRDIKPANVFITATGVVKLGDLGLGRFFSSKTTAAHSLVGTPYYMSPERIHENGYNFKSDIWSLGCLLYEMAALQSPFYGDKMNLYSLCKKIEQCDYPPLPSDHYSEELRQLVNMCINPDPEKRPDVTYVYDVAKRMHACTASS
Chain of Vascular endothelial growth factor receptor 3 (Homo sapiens) (P35916 whole entry): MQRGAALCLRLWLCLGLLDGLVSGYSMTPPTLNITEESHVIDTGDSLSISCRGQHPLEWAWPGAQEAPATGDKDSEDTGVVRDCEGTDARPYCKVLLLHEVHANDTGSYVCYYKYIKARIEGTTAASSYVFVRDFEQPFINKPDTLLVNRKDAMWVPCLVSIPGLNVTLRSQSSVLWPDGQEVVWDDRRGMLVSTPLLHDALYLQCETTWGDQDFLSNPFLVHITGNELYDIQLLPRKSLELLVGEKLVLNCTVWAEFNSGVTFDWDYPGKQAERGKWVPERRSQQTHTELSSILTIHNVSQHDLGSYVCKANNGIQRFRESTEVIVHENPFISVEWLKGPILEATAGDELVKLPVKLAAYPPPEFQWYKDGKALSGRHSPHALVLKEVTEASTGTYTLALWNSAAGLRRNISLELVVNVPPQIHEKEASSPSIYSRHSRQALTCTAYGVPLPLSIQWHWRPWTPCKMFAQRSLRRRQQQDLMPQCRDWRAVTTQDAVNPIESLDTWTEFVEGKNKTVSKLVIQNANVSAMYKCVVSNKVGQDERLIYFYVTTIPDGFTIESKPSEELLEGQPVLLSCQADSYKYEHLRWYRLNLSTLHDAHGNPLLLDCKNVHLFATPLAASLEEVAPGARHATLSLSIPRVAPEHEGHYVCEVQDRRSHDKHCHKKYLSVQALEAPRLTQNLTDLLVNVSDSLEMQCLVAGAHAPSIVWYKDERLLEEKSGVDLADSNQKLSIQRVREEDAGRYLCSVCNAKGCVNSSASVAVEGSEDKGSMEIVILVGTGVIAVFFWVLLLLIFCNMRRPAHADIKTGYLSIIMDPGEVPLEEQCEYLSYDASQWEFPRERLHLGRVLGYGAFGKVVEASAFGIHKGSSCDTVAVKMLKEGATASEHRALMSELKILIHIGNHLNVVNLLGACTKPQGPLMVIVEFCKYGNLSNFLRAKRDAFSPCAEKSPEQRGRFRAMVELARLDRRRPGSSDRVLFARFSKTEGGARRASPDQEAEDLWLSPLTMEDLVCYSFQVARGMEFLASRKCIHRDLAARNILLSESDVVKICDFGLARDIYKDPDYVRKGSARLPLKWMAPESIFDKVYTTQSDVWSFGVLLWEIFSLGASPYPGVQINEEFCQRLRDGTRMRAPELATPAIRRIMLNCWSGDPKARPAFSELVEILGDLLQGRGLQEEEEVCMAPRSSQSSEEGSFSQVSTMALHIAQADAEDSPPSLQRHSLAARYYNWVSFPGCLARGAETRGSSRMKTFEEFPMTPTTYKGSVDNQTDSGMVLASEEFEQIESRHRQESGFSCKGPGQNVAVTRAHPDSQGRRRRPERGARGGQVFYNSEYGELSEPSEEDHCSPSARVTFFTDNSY

Row | Structure (SMILES) | inhibition [1] [%] | inhibition [2] [%] | inhibition [3] [%] | inhibition [4] [%] | inhibition [5] [%] | inhibition [6] [%] | inhibition [7] [%] | inhibition [8] [%] | inhibition [9] [%] | inhibition [10] [%] | inhibition [11] [%] | inhibition [12] [%] | inhibition [13] [%] | inhibition [14] [%] | inhibition [15] [%] | inhibition [16] [%] | inhibition [17] [%] | inhibition [18] [%] | inhibition [19] [%] | inhibition [20] [%]
1 | COc1ccc(-c2cc3c(N)ncnc3o2)cc1 | -1.16 | 0.22 | 3.78 | -1.56 | -1.7 | -0.18 | -1.06 | -2.18 | -0.87 | 4.69 | 2.28 | -1.11 | -1.15 | 0.22 | 1.63 | 0.51 | 4.44 | 2.06 | 17.9 | 0.82
2 | Fc1ccc(-c2nn3ncccc3c2-c2ccnc(Nc3ccc4c(c3)OCCO4)n2)cc1 | 7.06 | 2.45 | 1.02 | 5.03 | 4.48 | 0.64 | 3.68 | 6.98 | 4.83 | 6.56 | 12 | 3.5 | 28.8 | 8.44 | 2.87 | 7.5 | 47.7 | 14.4 | 59.1 | 47

From ChEMBL document CHEMBL1961873, “Compounds: GSK PKIS; Assays: Nanosyn kinase panel” (2012)
